Data on four compounds can be found in PubChem BioAssay (NCATS).

Where “and” joins values, the source holds several entries; their conditions need not be identical. Equal entries are not always repeated. Records with an inconclusive call do not appear. Calls of active or inactive are those of the source. Unless noted, calls come from the whole dose curve; as a rule, active = well fitted curve in the direction sought with a large enough effect; inconclusive = small, poorly fitted or top-dose-only effect, or another doubt; inactive = no such curve, though single readings can be large; an effect the other way counts as inactive or inconclusive.

Experiment [1] in a line: qHTS Assay for Identifying Gametocytocidal Compounds (AID 743244).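 For max response: % is set by controls: 0 for no effect and ±100 for the full control effect; actives lower the fluorescent signal which means gametocytes are killed.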 Note: potency is the fitted concentration of half-maximal effect. The settings on record: P. falciparum 3D7 stage III-V gametocytes, alamarBlue, 72 h; max response: stronger effect = lower value. In a few lines: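 Using 20,000 stage III–V 3D7 gametocytes per well, compounds were incubated 72 h under 37 °C/5% CO2. Viability was then assessed by 24 h alamarBlue reduction, measured fluorometrically at 525/598 nm.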

Experiment [2] can be described thus: qHTS profiling for inhibitors of Plasmodium falciparum (3D7) proliferation (AID 743322; call rule not given here;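 note: infected erythrocytes exposed to compound for 72 h before lysis; 100% = DMSO vehicle wells and 0% = 0.29 µM artemisinin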). To be noted: P. falciparum 3D7 proliferation; at 28.7 µM (top of the series) unless noted. Summed up:
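Erythrocytes infected with P. falciparum (0.3% parasitemia, 2.5% hematocrit) incubated with compounds 72 h at 37 C, 5% CO2. Lysis with saponin/Triton buffer containing SYBR Green I, overnight at room temperature in the dark; DNA fluorescence (485/535 nm) normalised to 0.29 uM artemisinin and DMSO.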

Experiment [3] is described as follows: qHTS profiling for inhibitors of Plasmodium falciparum (DD2) proliferation (AID 743323; call rule not given here). To be noted: lower = more inhibition; at 28.7 µM (top of the series) unless noted. In a few lines:
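Parasite DNA quantified by SYBR Green fluorescence (ex 485, em 535 nm) after saponin/Triton lysis and overnight dark incubation. Cultures: 0.3% parasitemia, 2.5% hematocrit, 72 h, 37 C; data scaled between DMSO and 0.29 uM artemisinin.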

The nature of experiment [4]: qHTS profiling for inhibitors of Plasmodium falciparum (HB3) proliferation (AID 743324).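 Note: 100% = DMSO vehicle wells and 0% = artemisinin-treated control wells.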 To be noted: Plasmodium falciparum HB3 blood-stage proliferation; at 28.7 µM (top of the series) unless noted. In a few lines: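 P. falciparum HB3 grown in erythrocytes (0.3% parasitemia, 2.5% hematocrit final) with compound for 72 h at 37 C, 5% CO2. Parasite DNA detected by SYBR Green after saponin/triton lysis overnight; normalized to 0.29 uM artemisinin and DMSO.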

Experiment [5] can be described thus: qHTS assay to identify small molecule inhibitors of chordoma cells - UCH-1 (AID 1259355). Note: % is set by controls: 0 for no effect and ±100 for the full control effect; nearly all actives have a fitted effect of over 55% in size. The settings on record: UCH-1 chordoma viability, CellTiter-Glo, 48 h, combination, with auranofin plus four topoisomerase inhibitors; series mostly up to 46.1 µM. In a few lines:
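Seed 800 cells per well; incubate overnight at 37 C, 5% CO2. Add test compounds (15 concentrations), then the auranofin–topoisomerase-agent combination. Incubate 48hr, add CellTiter-Glo, wait 30min, read luminescence.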

The nature of experiment [6]: qHTS assay to identify small molecule inhibitors of chordoma cells - UCH-2 (AID 1259356). Note: % is set by controls: 0 for no effect and ±100 for the full control effect. The settings on record: UCH-2 chordoma viability, CellTiter-Glo ATP luminescence, 48 h; series mostly up to 46.1 µM.
Experiment [7] can be described thus: P-glycoprotein substrates identified in KB-8-5-11 adenocarcinoma cell line, qHTS therapeutic library screen (AID 1346987). Note: % is set by controls: 0 for no effect and ±100 for the full control effect; nearly all actives have a fitted effect of over 65% in size. To be noted: KB-8-5-11 (P-gp overexpressing) viability, CellTiter-Glo, 72 h; series mostly up to 44.5 µM. Summed up:
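KB-8-5-11, a colchicine-selected P-gp-overexpressing KB-3-1 subline, was grown without colchicine for the assay. Cells were seeded at 500 cells/well, dosed in concentration-response and incubated 72 h at 37 degree C, 5% CO2. Viability was read by CellTiter-Glo luminescence.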

Experiment [8] in a line: qHTS assay for cell viability of HEK293 cells (AID 743288). Note: % is set by controls: 0 for no effect and ±100 for the full control effect; nearly all actives have a fitted effect of over 50% in size. The settings on record: ATP luminescence (CellTiter-Glo), 18 h; max response: stronger effect = lower value. Summed up:
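HEK293 parental, 2,000 cells/well; ≥5 h pre-incubation 37 C; pintool compound addition; 18 h, 37 C; CellTiter-Glo 30 min RT; luminescence read.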

A short description of experiment [9]: qHTS assay for cell viability of the p53RE-bla HCT-116 cell line (AID 743292). Note: % is set by controls: 0 for no effect and ±100 for the full control effect; nearly all actives have a fitted effect of over 55% in size. To be noted: p53RE-bla HCT-116 viability, ATP luminescence, 16 h; series mostly up to 95 µM. Summed up:
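Viability of compound-treated p53RE-bla HCT-116 cells is taken from ATP-dependent luciferase luminescence. Treatment lasts 16 h at 37 C after a 5 h settling period; detection follows 30 min at room temperature.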

Consider `CCN(CC)C(=S)S`, for which the Potency in [1] was 6.31 µM (active). In experiment [2], the remaining parasite growth % (stronger effect = lower value) came to 87.7%. In addition, in experiment [3], the activity, percent of control stood at 82.5%. For the same compound, the remaining proliferation (% of control), lower = more inhibition in experiment [4] turned out to be 84.6%. The Potency entry in [5], in experiment [6] and in [7] was “inactive” throughout.
As to `CC(C)C[C@H](NC(=O)[C@@H](COC(C)(C)C)NC(=O)[C@H](Cc1ccc(O)cc1)NC(=O)[C@H](CO)NC(=O)[C@H](Cc1c[nH]c2ccccc12)NC(=O)[C@H](Cc1cnc[nH]1)NC(=O)[C@@H]1CCC(=O)N1)C(=O)N[C@@H](CCCN=C(N)N)C(=O)N1CCC[C@H]1C(=O)NNC(N)=O`, the max response in experiment [1] was 16.2% (inactive) and -4.65% (inactive). In addition, the Potency result in experiment [5] and in experiment [6] was “inactive” each time.
On to `Cc1c(N)nc([C@H](CC(N)=O)NC[C@H](N)C(N)=O)nc1C(=O)N[C@H](C(=O)N[C@H](C)[C@@H](O)[C@H](C)C(=O)N[C@H](C(=O)NCCc1nc(-c2nc(C(=O)NCCCCN=C(N)N)cs2)cs1)[C@@H](C)O)[C@@H](O[C@@H]1O[C@@H](CO)[C@@H](O)[C@H](O)[C@@H]1O[C@H]1O[C@H](CO)[C@@H](O)[C@H](OC(N)=O)[C@@H]1O)c1cnc[nH]1`, for which the max response in [1] is -1.54% (inactive) and 0.24% (inactive). The remaining parasite growth % (stronger effect = lower value) in experiment [2] was found to be 83.7%. The compound also showed an activity, percent of control in experiment [3] of 82.1%. In experiment [4], this compound had a remaining proliferation (% of control), lower = more inhibition of 67.1%. In addition, the Potency result in experiment [5], in experiment [6] and in experiment [7] was “inactive” in each case.
As to `CCCCCCCCCCCCCCCCCC(=O)OC[C@@H](O)[C@H]1OC[C@H](O)[C@H]1O`, the max response in experiment [8] is -11.8% (inactive). In addition, the outcome in [9] was inactive. Besides, the Potency entry in experiment [5], in experiment [6] and in [7] was “inactive” in each case.
